Several values for one entry are separate records, joined by “and”; a condition that tells them apart may be missing. Identical values can stand only once. Inconclusive results are not listed. Some structures have more than one record in an assay (separate samples or runs), and their calls can disagree. Activity calls are given as the source filed them. Unless noted, calls follow the shape of the dose curve; as a rule, active = well fitted curve in the direction sought with a large enough effect in the repeat runs; inconclusive = weak or mixed curves; inactive = no such curve, though single readings can be large; an effect the other way counts as inactive or inconclusive.

Assay [1] is described as follows: qHTS assay to test for compound auto fluorescence at 535 nm (green) in HEK293 cells (AID 720680). (In general: In qHTS, concentration-response curves come from the screen itself.)
Assay [2] can be described thus: qHTS assay to test for compound auto fluorescence at 460 nm (blue) in HEK293 cell free culture (AID 720681). Put shortly: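 Compounds were added to cell-free DMEM with 10% FBS and fluorescence read directly. The blue channel used 405 nm excitation and 460 nm emission, with triamterene as the reference fluorophore.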
Assay [3] in a line: qHTS assay to test for compound auto fluorescence at 535 nm (green) in HEK293 cell free culture (AID 720682). In outline:
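Using fluorescein as calibrant, autofluorescence was quantified at 485/535 nm in cell-free DMEM containing 10% FBS after pintool addition of compound or vehicle.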

Assay [4] is described as follows: qHTS assay to test for compound auto fluorescence at 590 nm (red) in HEK293 cell free culture (AID 720683). In outline: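 Cell-free wells of DMEM with 10% FBS received compound, and intrinsic fluorescence was read at excitation/emission 540/590 nm. Values expressed as equivalence to Rose Bengal sodium.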
The nature of assay [5]: qHTS assay to test for compound auto fluorescence at 590 nm (red) in HepG2 cell free culture (AID 720684). In outline: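 Compounds are added to culture medium (MEM, 10% FBS) lacking cells, then fluorescence is read at excitation 540 nm, emission 590 nm, with Rose Bengal sodium as the equivalency standard.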
Assay [6] is described as follows: qHTS assay to test for compound auto fluorescence at 535 nm (green) in HepG2 cell free culture (AID 720686).
Assay [7] can be described thus: qHTS assay to test for compound auto fluorescence at 460 nm (blue) in HepG2 cells (AID 720687). In outline:
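HepG2 cells in MEM with 10% FBS, attached overnight at 37 C, were exposed to compound or DMSO for 1 hr at 37 C, 5% CO2. Blue fluorescence was read at 405/460 nm, with triamterene as reference fluorophore.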

Assay [8] concerns the target Glucocorticoid receptor (Homo sapiens) (UniProt P04150). Description: qHTS assay to identify small molecule agonists of the glucocorticoid receptor (GR) signaling pathway (AID 720691; active = well fitted activation curve with a large enough effect in the signal ratio in the repeat runs, not every such curve was filed as active; the % refers to the signal ratio). In outline:
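Beta-lactamase reporter activity, read as fluorescence intensity, was measured in GR-bla HeLa cells exposed to compounds for 18 h at 37 C and then loaded with LiveBLAzer B/G FRET substrate for 2 h at room temperature.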

For assay [9] the target is unchanged. Description: qHTS assay to identify small molecule antagonists of the glucocorticoid receptor (GR) signaling pathway (AID 720692; active = well fitted inhibition curve with a large enough effect in the signal ratio in the repeat runs, not every such curve was filed as active; the % refers to the signal ratio). In outline:
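Fluorescence from cleaved LiveBLAzer B/G FRET substrate reports GRE-driven beta-lactamase in HeLa cells; compounds are tested against 5 nM dexamethasone (final) over 18 h at 37 C, substrate incubation 2 h at room temperature.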

The nature of assay [10]: qHTS assay to identify small molecule antagonists of the glucocorticoid receptor (GR) signaling pathway - cell viability counter screen (AID 720693). Also: nearly all actives have a fitted effect of over 55% in size.
Assay [11] in a line: qHTS assay for identifying genotoxic compounds that show differential cytotoxicity against isogenic chicken DT40 cell lines with known DNA damage response pathways - wild type cell line (AID 743012). Also: nearly all actives have a fitted effect of over 60% in size. Also: potency is read from the fitted curve at half-maximal effect. In outline:
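Quantitative HTS on parental DT40 cells: 40 h compound treatment at 37 C/5% CO2, with viability then determined by CellTiter-Glo luminescence. Values serve as the DNA repair-proficient reference for differential cytotoxicity.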

Assay [12] can be described thus: qHTS assay for identifying genotoxic compounds that show differential cytotoxicity against isogenic chicken DT40 cell lines with known DNA damage response pathways - Rev3 mutant cell line (AID 743014). Also: nearly all actives have a fitted effect of over 55% in size. Also: potency is read from the fitted curve at half-maximal effect.
A short description of assay [13]: qHTS assay for identifying genotoxic compounds that show differential cytotoxicity against isogenic chicken DT40 cell lines with known DNA damage response pathways - Rad54/Ku70 mutant cell line (AID 743015). Also: nearly all actives have a fitted effect of over 60% in size. Also: potency is read from the fitted curve at half-maximal effect.
Assay [14] in a line: qHTS assay to identify small molecule antagonists of the androgen receptor (AR) signaling pathway - cell viability counter screen (AID 743033; also: nearly all actives have a fitted effect of over 45% in size).
Assay [15] can be described thus: qHTS assay to identify small molecule antagonists of the androgen receptor (AR) signaling pathway using the MDA cell line - cell viability counter screen (AID 743041; also: nearly all actives have a fitted effect of over 45% in size). In outline:
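Same-well cytotoxicity was assessed by CellTiter-Fluor in MDA-kb2 AR-luc cells after 16 h of compound treatment under R1881 agonism.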

Assay [16] can be described thus: qHTS assay to test for compound auto fluorescence at 460 nm (blue) in HepG2 cell free culture (AID 720685). In outline:
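Compound (23 nL) or DMSO pinned into cell-free MEM with 10% FBS; blue fluorescence read at 405/460 nm excitation/emission, expressed as auto-fluorescence equivalency to triamterene.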

Assay [17] addresses Androgen receptor (Homo sapiens) (UniProt P10275). The assay is described as follows: qHTS assay to identify small molecule agonists of the androgen receptor (AR) signaling pathway using the MDA cell line (AID 743040; also: nearly all actives have a fitted effect of over 20% in size). In outline:
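Human breast carcinoma MDA-kb2 reporter cells (MMTV-luc, AR/GR elements) were treated for 16 h at 37C in 0% CO2 following a 5 h settling period. Signal was quantified by ONE-Glo luminescence.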

Glucocorticoid receptor (Homo sapiens), sequence (P04150 whole entry, looked up): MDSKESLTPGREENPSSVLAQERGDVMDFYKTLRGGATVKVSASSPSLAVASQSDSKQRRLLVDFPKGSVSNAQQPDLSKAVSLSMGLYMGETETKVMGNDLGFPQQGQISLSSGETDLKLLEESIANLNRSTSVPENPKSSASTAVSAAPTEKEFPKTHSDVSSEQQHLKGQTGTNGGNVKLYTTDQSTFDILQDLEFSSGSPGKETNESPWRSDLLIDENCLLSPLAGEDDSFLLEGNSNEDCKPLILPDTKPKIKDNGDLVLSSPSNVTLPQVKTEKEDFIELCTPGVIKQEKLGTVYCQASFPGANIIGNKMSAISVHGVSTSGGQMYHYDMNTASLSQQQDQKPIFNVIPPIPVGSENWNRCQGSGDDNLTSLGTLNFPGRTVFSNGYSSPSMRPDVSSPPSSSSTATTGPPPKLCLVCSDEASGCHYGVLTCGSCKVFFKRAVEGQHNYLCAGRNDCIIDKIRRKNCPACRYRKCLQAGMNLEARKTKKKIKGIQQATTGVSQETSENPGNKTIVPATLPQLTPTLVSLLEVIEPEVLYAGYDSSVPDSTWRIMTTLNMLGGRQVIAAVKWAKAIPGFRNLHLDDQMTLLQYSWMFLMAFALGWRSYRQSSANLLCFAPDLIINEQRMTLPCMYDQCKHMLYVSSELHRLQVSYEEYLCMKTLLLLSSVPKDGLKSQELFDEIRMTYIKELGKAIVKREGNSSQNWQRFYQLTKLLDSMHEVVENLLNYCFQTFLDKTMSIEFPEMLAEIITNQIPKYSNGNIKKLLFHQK
Androgen receptor (Homo sapiens), sequence (P10275 whole entry, looked up): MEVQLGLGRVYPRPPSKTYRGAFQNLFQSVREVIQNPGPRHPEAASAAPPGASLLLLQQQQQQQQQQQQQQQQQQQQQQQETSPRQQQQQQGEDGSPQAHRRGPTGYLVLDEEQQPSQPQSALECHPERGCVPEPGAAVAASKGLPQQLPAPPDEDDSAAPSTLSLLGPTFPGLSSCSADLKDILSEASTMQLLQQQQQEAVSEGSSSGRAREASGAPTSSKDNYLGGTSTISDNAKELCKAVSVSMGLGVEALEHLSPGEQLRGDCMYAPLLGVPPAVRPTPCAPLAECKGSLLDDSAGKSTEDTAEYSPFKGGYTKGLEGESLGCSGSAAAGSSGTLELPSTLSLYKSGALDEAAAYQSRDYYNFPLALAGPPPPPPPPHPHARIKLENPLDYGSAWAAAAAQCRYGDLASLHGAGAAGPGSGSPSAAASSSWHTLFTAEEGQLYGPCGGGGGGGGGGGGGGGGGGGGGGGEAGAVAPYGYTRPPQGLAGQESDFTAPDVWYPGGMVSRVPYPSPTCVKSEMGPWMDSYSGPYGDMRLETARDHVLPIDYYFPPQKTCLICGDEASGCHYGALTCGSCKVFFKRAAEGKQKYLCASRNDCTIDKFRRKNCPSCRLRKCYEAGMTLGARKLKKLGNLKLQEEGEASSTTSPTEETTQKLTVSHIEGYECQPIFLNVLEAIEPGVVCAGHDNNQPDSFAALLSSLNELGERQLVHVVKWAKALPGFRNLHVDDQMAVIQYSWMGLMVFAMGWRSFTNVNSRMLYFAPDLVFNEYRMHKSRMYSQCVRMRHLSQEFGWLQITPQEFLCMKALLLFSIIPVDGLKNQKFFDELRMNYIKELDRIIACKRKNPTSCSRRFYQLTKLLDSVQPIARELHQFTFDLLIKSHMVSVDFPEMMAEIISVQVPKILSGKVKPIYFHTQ

Turning to `CC12CCC(CC1)C(C)(C)O2`, the Potency result in [1], in assay [2], in assay [3], in assay [4], in assay [5] and in [6] was “inactive” throughout. Also, the Potency entry in assay [7], in assay [8], in [9], in assay [10], in assay [11] and in assay [12] was “inactive” in each case. Besides, the Potency result in [13], in assay [14] and in assay [15] was “inactive” in each case.
For `CN(N=O)C(=O)N[C@@H]1[C@@H](O)[C@H](O)[C@@H](CO)O[C@@H]1O`, the Potency result in assay [1], in [2], in [3], in assay [4], in assay [16] and in assay [6] was “inactive” throughout. The Potency result in assay [7], in [8], in assay [9], in [10], in assay [11] and in assay [12] was “inactive” in each case. The Potency entry in [13], in assay [14] and in assay [15] was “inactive” each time.
With `Cc1cn([C@H]2C=C[C@@H](CO)O2)c(=O)[nH]c1=O`, the Potency result in assay [1], in assay [2], in [3], in assay [4], in [16] and in assay [6] was “inactive” in each case. Further, the Potency entry in [7], in assay [10], in [11], in assay [12], in [13] and in assay [14] was “inactive” throughout. Besides, the Potency entry in assay [15] was “inactive”.
For `F[B-](F)(F)F`, the Potency result in assay [1], in assay [2], in assay [3], in assay [4], in assay [6] and in [7] was “inactive” in each case. In addition, the Potency entry in [10], in assay [11], in assay [12], in assay [13], in [14] and in [15] was “inactive” throughout.
As for `O=C(O)c1ccccc1`, the Potency result in assay [1], in assay [2], in [3], in assay [4], in assay [16] and in assay [6] was “inactive” each time. Further, the Potency result in assay [7], in [10], in [11], in [12], in assay [13] and in [14] was “inactive” each time. Also, in assay [15], the Potency entry was “inactive”.
For `CCN(CC)C(=O)c1cccc(C)c1`, the Potency result in assay [1], in assay [2], in assay [3], in assay [4], in [6] and in assay [7] was “inactive” in each case. Moreover, the Potency entry in assay [8], in assay [9], in assay [10], in [11], in assay [12] and in assay [13] was “inactive” in each case. The Potency result in [14] and in assay [15] was “inactive” each time.
For the compound `CCc1nc(N)nc(N)c1-c1ccc(Cl)cc1`, the Potency entry in assay [1], in assay [2], in assay [3], in assay [4], in assay [6] and in assay [7] was “inactive” in each case. In addition, the Potency result in assay [8], in assay [9], in assay [10] and in assay [15] was “inactive” throughout. Moreover, the Potency in assay [11] was 596 nM (active) and 139 nM (active) and 273 nM (active); in [12], 668 nM (active) and 196 nM (active) and 109 nM (active); in assay [13], 1.5 µM (active) and 392 nM (active) and 217 nM (active).
Regarding `CCCc1cc(=O)[nH]c(=S)[nH]1`, the Potency entry in assay [1], in assay [2], in [3], in [4], in [16] and in [6] was “inactive” in each case. Moreover, the Potency entry in [7], in assay [10], in assay [11], in assay [14] and in assay [15] was “inactive” each time. Also, the Potency result in [12] was “inactive and 61.1 µM (active)”; in [13], “inactive and 54.5 µM (active)”.
For `NS(=O)(=O)c1cc2c(cc1Cl)NCNS2(=O)=O`, the Potency entry in assay [1], in assay [2], in assay [3], in assay [4], in [6] and in [7] was “inactive” each time. The Potency result in assay [8], in [9], in [10], in [11], in [12] and in assay [13] was “inactive” in each case. For the same compound, the Potency result in [14] and in assay [15] was “inactive” each time.
Take `CC(=O)CC(c1ccccc1)c1c(O)c2ccccc2oc1=O` (stereo not given): the Potency result in assay [1], in [2], in assay [3], in assay [4], in assay [16] and in assay [6] was “inactive” in each case. The Potency result in [7], in assay [10], in [11], in [12], in assay [13] and in [14] was “inactive” throughout. For the same compound, the Potency entry in assay [15] is “inactive”.
With `Nc1ccc(O)c([N+](=O)[O-])c1`, the Potency result in assay [1], in assay [2], in assay [3], in assay [4], in assay [6] and in assay [7] was “inactive” throughout. Moreover, the Potency entry in assay [8] and in [14] was “inactive” in each case. The Potency in assay [13] was 65.6 µM (active).
`NC1CCCCC1`: the Potency result in assay [1], in assay [2], in assay [3], in assay [4], in assay [16] and in assay [6] was “inactive” throughout. The Potency entry in assay [7], in assay [10], in assay [11], in [14] and in [15] was “inactive” in each case. Moreover, the Potency in assay [12] was 54.8 µM (active) and inactive; in [13], 61.5 µM (active) and inactive.
On to `CCN(Cc1c(F)cccc1Cl)c1c([N+](=O)[O-])cc(C(F)(F)F)cc1[N+](=O)[O-]`, for which the Potency result in assay [1], in assay [2], in assay [3], in [4], in [6] and in assay [7] was “inactive” each time. Further, in assay [15], the Potency result is “inactive”. Also, the Potency was 30.6 µM (active) in assay [11], 27.3 µM (active) in [12] and 24.3 µM (active) in assay [13].
On to `CCOC(N)=O`, for which the Potency entry in [1], in [2], in assay [3], in [4], in assay [16] and in assay [6] was “inactive” each time. Besides, the Potency entry in assay [7], in assay [10], in assay [11], in assay [12], in assay [13] and in [14] was “inactive” in each case. The Potency entry in assay [15] was “inactive”.
Regarding `COc1cccc(O)c1O`, the Potency result in assay [1], in assay [2], in assay [3], in assay [4], in assay [6] and in assay [7] was “inactive” in each case. For the same compound, the Potency result in [8], in [9], in assay [10] and in [15] was “inactive” each time. Further, the Potency in assay [12] was 25.3 µM (active). The call in [17] was inactive.
Take `O=C1NS(=O)(=O)c2ccccc21`: the Potency entry in assay [1], in assay [2], in [3], in assay [4], in assay [16] and in assay [6] was “inactive” in each case. Moreover, the Potency result in assay [7], in [10], in [11], in [12], in [13] and in [14] was “inactive” each time. In [15], the Potency entry is “inactive”.

Values taken from PubChem BioAssay (Tox21).
